According to PubChem BioAssay:
Values without a mark were called inactive.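 The calls were made as follows: active = compounds killing one labelled cell type while sparing the other, by normalised counts and ratio limits, not self-fluorescent; inactive = the rest.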

experiment: EMT-state selective cytotoxicity in co-culture – imaging, PC-3E GFP, TEM4-18 mCherry, primary screen (AID 1345086); conditions: PC-3E GFP / TEM4-18 mCherry co-culture, imaging cell counts; at 1 µM; actives lie on both sides; counts scaled to control wells, 1 = unselective;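 also: normalised mesenchymal count divided by normalised epithelial count so high means epithelial killing; cells exposed to compound for 72 h before imaging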

Row | SMILES | red/green cell ratio (normalised)
1 | O=C(O)c1cc(=O)c2cccc(O)c2[nH]1 | 1.29
2 | COc1c2ccoc2nc2c(OC)c(OCC(O)C(C)(C)O)ccc12 (configuration not stated) | 0.91
3 | CC(C)=CCc1c2c(c3occ(-c4ccc(O)c(O)c4)c(=O)c3c1O)C=CC(C)(C)O2 | 0.76
4 | O=c1c(O)c(-c2ccccc2)oc2cc(O)ccc12 | 0.89
5 | C=C[C@@](C)(O)CCC1C(=C)C[C@H](O)C2C(C)(C)CCCC12C (some centres not stated) | 0.87
6 | CC(C(=O)O)[C@H]1CCC2C3CC=C4C[C@@H](O)CC[C@]4(C)C3CC[C@@]21C (some centres not stated) | 0.91
7 | CC1(C)C=Cc2cc3ccc(=O)oc3cc2O1 | 0.99
8 | CC(=O)c1c(O)c(C)c(O)c2c1OC1=CC(=O)C(C(C)=O)C(=O)C12C (configuration not stated) | 0.89
9 | O=C(O)c1cc2ccccc2[nH]1 | 1.04
10 | O=C1C=CC(=C(c2ccc(O)cc2)c2ccc(O)cc2)C=C1 | 0.79
11 | COc1c(OC)c2occc2c2oc(=O)ccc12 | 0.97
12 | CON | 1.03
13 | CCOC(=O)[C@H](CCc1ccccc1)N[C@H](C)C(=O)N1C2CCCCC2C[C@H]1C(=O)O (some centres not stated) | 0.91
14 | O=C(/C=C/c1ccccc1)c1ccc(O[C@@H]2O[C@H](CO)[C@@H](O)[C@H](O)[C@H]2O)cc1O | 1
15 | COc1cc(OC)c2ccc(=O)oc2c1 | 1.1
16 | Oc1cc(O)c2c(c1)O[C@H](c1cc(O)c(O)c(O)c1)[C@H](O)C2 | 1.12

Row | SMILES | red/green cell ratio (normalised)
17 | Cc1ccc2c(c1)CC[C@H]1CC(=O)CC[C@]21C | 1.02
18 | CC(=O)N[C@@H]1[C@@H](O)[C@H](O)[C@@H](CO)O[C@H]1O | 0.98
19 | CC(=O)O[C@@H]1CC[C@@]2(C)C(C[C@@H](OC(C)=O)[C@@]3(C)C4=CC(=O)O[C@@H](c5ccoc5)[C@]4(C)CCC23)C1(C)C (some centres not stated) | 0.98
20 | C[C@]12CCC3c4ccc(OS(=O)(=O)O)cc4CCC3C1CC[C@H]2O (some centres not stated) | 0.87
21 | NC1(C(=O)O)CCCC1 | 0.86
22 | NC1=NCCN1CC(=O)O | 0.92
23 | NC(Cn1ccc(=O)c(O)c1)C(=O)O (configuration not stated) | 1.1
24 | CC1=CCc2c(cc3oc(C)cc(=O)c3c2O)OC1 | 1.1
25 | COC(=O)c1c(C)cc(O)cc1O | 1.06
26 | COC1=CC(=O)C=C(OC)C1=O | 0.91
27 | COc1cc(C)c2c(=O)cc(-c3ccccc3)oc2c1 | 0.85
28 | N#Cc1ccc2c(c1)N(CCCN1CCC(O)CC1)c1ccccc1S2 | 1.05
29 | C=NC(C(=O)NC1C(=O)N2C1SC(C)(C)C2C(=O)O)c1ccccc1 (configuration not stated) | 1.12
30 | O=C1c2ccc(O)c(O)c2C(=O)c2c(O)ccc(O)c21 | 1.12
31 | COc1c2ccoc2c(OC)c2oc(=O)ccc12 | 1.06
32 | O=c1[nH]c2cc(Cl)c(Cl)cc2[nH]c1=O | 1.09
